Bioassay records: PubChem BioAssay, several laboratories
GC-B act – GC-B (human) receptor activation | P20594 | HEK293-GC-B cells, CNP EC30, cGMP TR-FRET; 0% at EC30 CNP, 100% saturating CNP | activation, % at 10 µM | hit rate 0.11% among 370,000 | AID 1920062;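 active = activation at 10 µM reaching about 35% in either raw or pattern-adjusted values, limit read from the data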
PLCg1 inh – blocks human PLC-gamma1 enzyme activity; AID 720700; P19174; hit rate 0.84% among 370,000; inhibition, % at 12.2 µM; purified PLC-gamma1, fluorogenic substrate, fluorescence
PLC-beta3 inh – PLC-beta3 (human) inhibition, primary screen | Q01970 | Purified PLC-beta3, fluorogenic substrate, fluorescence | inhibition, % at 12.2 µM | hit rate 0.18% among 370,000; in the data active = inhibition above about 11%;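 note: 0% = median of compound wells on plate and 100% = full blocker control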
NPR1 activator – GC-A (human) enzyme activation. P16066. HEK293 GC-A cells, cGMP TR-FRET, EC30 ANP; 0% at EC30 ANP, 100% saturating ANP. activation, % at 10 µM. hit rate 0.14% among 370,000. AID 1671463; in the data active = activation above about 40%
PLCg1 ctr – counter-screen for PLC-beta3 inhibitors: inhibitors of human PLC-gamma1; shares compounds with PLCg1 inh; purified PLC-gamma1, fluorogenic substrate, fluorescence; inhibition, % at 12.3 µM; hit rate 3.1% among 3,300; AID 743258
PLCbeta3 conf – human PLC-beta3 inhibition, confirmation. shares compounds with PLCg1 inh. purified PLC-beta3, fluorogenic substrate fluorescence. inhibition, % at 12.3 µM. hit rate 1% among 3,300; in the data active = inhibition above about 11%
* = called active by the depositor. In the library only some 1.2% were active in any assay of this set; here they are far more common. Cut-off read from the data, not from the text of the source, unless noted: active = inhibition above about 9.5%; inactive = the rest.

`Oc1ccc(N=Nc2ccccc2-c2nn[nH]n2)c(O)c1` gave GC-B act 7, PLCg1 inh 12*, PLC-beta3 inh 3, NPR1 activator -4, PLCg1 ctr 7 and PLCbeta3 conf 3.
For CCOc1ccc(N2CC(C(=O)Nc3nnc(Cc4ccc(OC)cc4)s3)CC2=O)cc1 (stereo not drawn) the results were GC-B act 7, PLCg1 inh 16*, PLC-beta3 inh -2, NPR1 activator 3, PLCg1 ctr -6 and PLCbeta3 conf -4.
For CC(=O)N1CCN(CC(=O)Nc2ccccc2Sc2ccc(Cl)cc2)CC1 the results were GC-B act -9, PLCg1 inh 1, PLC-beta3 inh 0 and NPR1 activator -9.
For CCCCCc1ccc(-c2cn(CCc3c[nH]c4ccccc34)nn2)cc1 the results were GC-B act 3, PLCg1 inh 3, PLC-beta3 inh -1 and NPR1 activator -3.
O=C(COC(=O)c1cccs1)NCc1ccc2c(c1)OCO2 was read as GC-B act 0, PLCg1 inh 10*, PLC-beta3 inh 2, NPR1 activator 0, PLCg1 ctr -6 and PLCbeta3 conf -3.
`Cc1ccccc1NC(=O)Nc1ccc(C(F)(F)F)cc1` gave GC-B act -3, PLCg1 inh 13*, PLC-beta3 inh 12*, NPR1 activator -1, PLCg1 ctr 1 and PLCbeta3 conf 2.
O=S(=O)(Cc1ccc(Cl)cc1)NCC1CCCO1 (stereo not drawn) was read as GC-B act 4, PLCg1 inh 1, PLC-beta3 inh 1 and NPR1 activator -2.
For CCc1ccc(N2C(=O)CN(CC(=O)OC)C2=S)cc1 the results were GC-B act 2, PLCg1 inh 2, PLC-beta3 inh 8 and NPR1 activator 2.
Screening NC1=C(Cl)C(=O)c2ccccc2C1=O returned GC-B act -15, PLCg1 inh 5, PLC-beta3 inh 8 and NPR1 activator -4.
Screening CC(C)(C)c1cnnn1-c1ccc(NC(=O)c2ccc3c(c2)OCO3)cc1 returned GC-B act 4, PLCg1 inh 1, PLC-beta3 inh 2 and NPR1 activator 5.
Screening O=C(CCCC(=O)N1CCc2ccccc21)N1CCc2ccccc21 returned GC-B act 3, PLCg1 inh -1, PLC-beta3 inh -48 and NPR1 activator 5.
`Cc1ccc(CNC(=O)C2CCC(=O)N2Cc2ccc(F)cc2)cc1` (stereo not drawn) gave GC-B act 7, PLCg1 inh 7, PLC-beta3 inh -1 and NPR1 activator 1.
Screening C=CCN(C(=O)CNC(=O)c1cccs1)C(C(=O)NC1CCCCC1)c1cccnc1 (stereo not drawn) returned GC-B act -1, PLCg1 inh 9.7*, PLC-beta3 inh 8, NPR1 activator 0, PLCg1 ctr 8 and PLCbeta3 conf 5.
Cc1cc(C(=O)NC(=S)Nc2cccc(C(=O)O)c2C)ccc1[N+](=O)[O-] was read as GC-B act 2, PLCg1 inh 9.8*, PLC-beta3 inh 5, NPR1 activator -2, PLCg1 ctr 4 and PLCbeta3 conf 1.
Screening Cc1ccc(-c2cc(C(F)(F)F)n3nc(C(=O)N4CCN5CCCC5C4)cc3n2)cc1 (stereo not drawn) returned GC-B act 7, PLCg1 inh -141, PLC-beta3 inh -264 and NPR1 activator 8.
Screening Cc1cnn(-c2cc(N/N=C/c3ccccc3F)ncn2)c1 returned GC-B act -8, PLCg1 inh 12*, PLC-beta3 inh 5, NPR1 activator -2, PLCg1 ctr -7 and PLCbeta3 conf -3.
Screening CCOc1ccc(C(C)=O)cc1CSC(=N)N returned GC-B act -4, PLCg1 inh 5, PLC-beta3 inh -7 and NPR1 activator 1.
Screening Cc1cnc(C(=O)OCC(=O)Nc2ccc(Br)cc2F)cn1 returned GC-B act -2, PLCg1 inh -4, PLC-beta3 inh -5 and NPR1 activator 2.
O=C(c1cccs1)N1CCC(N2CCN(c3ccccc3)CC2)CC1 was read as GC-B act -5, PLCg1 inh 1, PLC-beta3 inh 5 and NPR1 activator 2.
CCN(CC)CCCNC(=O)C1CCC(=O)N(c2ccc(OC)cc2)C1c1ccc(F)cc1 (stereo not drawn) was read as GC-B act 1, PLCg1 inh 12*, PLC-beta3 inh 0, NPR1 activator -3, PLCg1 ctr 6 and PLCbeta3 conf 3.
